Results taken from publication PMC8222333, “AsCas12a ultra nuclease facilitates the rapid generation of therapeutic cell medicines”.

B1: CTTA (dsDNA)
DNA 1: GCTATCTAGTGCTCAGTACGCACTGCTTAAGGAAACTTCTGGCAGGACCAGGTCATGAGATCGGAAGAGCACACGTCTGAACTCCAGTCA
DNA 2: TGACTGGAGTTCAGACGTGTGCTCTTCCGATCTCATGACCTGGTCCTGCCAGAAGTTTCCTTAAGCAGTGCGTACTGAGCACTAGATAGC
RNA: AAUUUCUACUCUUGUAGAUAGGAAACUUCUGGCAGGACC
B2: TCTA (dsDNA)
DNA 1: GCTATCTAGTGCTCAGTACGCACTGTCTAAGGAAACTTCTGGCAGGACCAGGTCATGAGATCGGAAGAGCACACGTCTGAACTCCAGTCA
DNA 2: TGACTGGAGTTCAGACGTGTGCTCTTCCGATCTCATGACCTGGTCCTGCCAGAAGTTTCCTTAGACAGTGCGTACTGAGCACTAGATAGC
RNA: AAUUUCUACUCUUGUAGAUAGGAAACUUCUGGCAGGACC
B3: GTTT (dsDNA)
DNA 1: GCTATCTAGTGCTCAGTACGCACTGGTTTAGGAAACTTCTGGCAGGACCAGGTCATGAGATCGGAAGAGCACACGTCTGAACTCCAGTCA
DNA 2: TGACTGGAGTTCAGACGTGTGCTCTTCCGATCTCATGACCTGGTCCTGCCAGAAGTTTCCTAAACCAGTGCGTACTGAGCACTAGATAGC
RNA: AAUUUCUACUCUUGUAGAUAGGAAACUUCUGGCAGGACC
B4: GTTA (dsDNA)
DNA 1: GCTATCTAGTGCTCAGTACGCACTGGTTAAGGAAACTTCTGGCAGGACCAGGTCATGAGATCGGAAGAGCACACGTCTGAACTCCAGTCA
DNA 2: TGACTGGAGTTCAGACGTGTGCTCTTCCGATCTCATGACCTGGTCCTGCCAGAAGTTTCCTTAACCAGTGCGTACTGAGCACTAGATAGC
RNA: AAUUUCUACUCUUGUAGAUAGGAAACUUCUGGCAGGACC
B5: TATG (dsDNA)
DNA 1: GCTATCTAGTGCTCAGTACGCACTGTATGAGGAAACTTCTGGCAGGACCAGGTCATGAGATCGGAAGAGCACACGTCTGAACTCCAGTCA
DNA 2: TGACTGGAGTTCAGACGTGTGCTCTTCCGATCTCATGACCTGGTCCTGCCAGAAGTTTCCTCATACAGTGCGTACTGAGCACTAGATAGC
RNA: AAUUUCUACUCUUGUAGAUAGGAAACUUCUGGCAGGACC
B6: CTTT (dsDNA)
DNA 1: GCTATCTAGTGCTCAGTACGCACTGCTTTAGGAAACTTCTGGCAGGACCAGGTCATGAGATCGGAAGAGCACACGTCTGAACTCCAGTCA
DNA 2: TGACTGGAGTTCAGACGTGTGCTCTTCCGATCTCATGACCTGGTCCTGCCAGAAGTTTCCTAAAGCAGTGCGTACTGAGCACTAGATAGC
RNA: AAUUUCUACUCUUGUAGAUAGGAAACUUCUGGCAGGACC
B7: TATA (dsDNA)
DNA 1: GCTATCTAGTGCTCAGTACGCACTGTATAAGGAAACTTCTGGCAGGACCAGGTCATGAGATCGGAAGAGCACACGTCTGAACTCCAGTCA
DNA 2: TGACTGGAGTTCAGACGTGTGCTCTTCCGATCTCATGACCTGGTCCTGCCAGAAGTTTCCTTATACAGTGCGTACTGAGCACTAGATAGC
RNA: AAUUUCUACUCUUGUAGAUAGGAAACUUCUGGCAGGACC
B8: CTTG (dsDNA)
DNA 1: GCTATCTAGTGCTCAGTACGCACTGCTTGAGGAAACTTCTGGCAGGACCAGGTCATGAGATCGGAAGAGCACACGTCTGAACTCCAGTCA
DNA 2: TGACTGGAGTTCAGACGTGTGCTCTTCCGATCTCATGACCTGGTCCTGCCAGAAGTTTCCTCAAGCAGTGCGTACTGAGCACTAGATAGC
RNA: AAUUUCUACUCUUGUAGAUAGGAAACUUCUGGCAGGACC
B9: TATC (dsDNA)
DNA 1: GCTATCTAGTGCTCAGTACGCACTGTATCAGGAAACTTCTGGCAGGACCAGGTCATGAGATCGGAAGAGCACACGTCTGAACTCCAGTCA
DNA 2: TGACTGGAGTTCAGACGTGTGCTCTTCCGATCTCATGACCTGGTCCTGCCAGAAGTTTCCTGATACAGTGCGTACTGAGCACTAGATAGC
RNA: AAUUUCUACUCUUGUAGAUAGGAAACUUCUGGCAGGACC
B10: GTTC (dsDNA)
DNA 1: GCTATCTAGTGCTCAGTACGCACTGGTTCAGGAAACTTCTGGCAGGACCAGGTCATGAGATCGGAAGAGCACACGTCTGAACTCCAGTCA
DNA 2: TGACTGGAGTTCAGACGTGTGCTCTTCCGATCTCATGACCTGGTCCTGCCAGAAGTTTCCTGAACCAGTGCGTACTGAGCACTAGATAGC
RNA: AAUUUCUACUCUUGUAGAUAGGAAACUUCUGGCAGGACC
B11: CTTC (dsDNA)
DNA 1: GCTATCTAGTGCTCAGTACGCACTGCTTCAGGAAACTTCTGGCAGGACCAGGTCATGAGATCGGAAGAGCACACGTCTGAACTCCAGTCA
DNA 2: TGACTGGAGTTCAGACGTGTGCTCTTCCGATCTCATGACCTGGTCCTGCCAGAAGTTTCCTGAAGCAGTGCGTACTGAGCACTAGATAGC
RNA: AAUUUCUACUCUUGUAGAUAGGAAACUUCUGGCAGGACC
B12: TCCC (dsDNA)
DNA 1: GCTATCTAGTGCTCAGTACGCACTGTCCCAGGAAACTTCTGGCAGGACCAGGTCATGAGATCGGAAGAGCACACGTCTGAACTCCAGTCA
DNA 2: TGACTGGAGTTCAGACGTGTGCTCTTCCGATCTCATGACCTGGTCCTGCCAGAAGTTTCCTGGGACAGTGCGTACTGAGCACTAGATAGC
RNA: AAUUUCUACUCUUGUAGAUAGGAAACUUCUGGCAGGACC
B13: GTTG (dsDNA)
DNA 1: GCTATCTAGTGCTCAGTACGCACTGGTTGAGGAAACTTCTGGCAGGACCAGGTCATGAGATCGGAAGAGCACACGTCTGAACTCCAGTCA
DNA 2: TGACTGGAGTTCAGACGTGTGCTCTTCCGATCTCATGACCTGGTCCTGCCAGAAGTTTCCTCAACCAGTGCGTACTGAGCACTAGATAGC
RNA: AAUUUCUACUCUUGUAGAUAGGAAACUUCUGGCAGGACC

Experiments:
dAsCas12a WT = dAsCas12a WT (Acidaminococcus sp., UniProt U2UMQ6 1-1307, D908A;E993A;D1235A); assay: Spec-seq (native PAGE EMSA with sequencing of bound and unbound); 25 mM Tris-HCl pH 7.4, 150 mM KCl, 5 mM MgCl2, 10% glycerol, 1 mM DTT, 40 ng/uL salmon sperm DNA; 400 nM Cas12a, 480 nM crRNA, 50 nM library, 37 C 1 h; native P; high values mean tight binding
dAsCas12a Ultra = dAsCas12a Ultra (Acidaminococcus sp., UniProt U2UMQ6 1-1307, M537R;F870L;D908A;E993A;D1235A); assay: Spec-seq (native PAGE EMSA with sequencing of bound and unbound); 25 mM Tris-HCl pH 7.4, 150 mM KCl, 5 mM MgCl2, 10% glycerol, 1 mM DTT, 40 ng/uL salmon sperm DNA; 400 nM Cas12a, 480 nM crRNA, 50 nM library, 37 C 1 h; native PAGE at room temperature; high values mean tight binding; conditions: protein: recombinant
dAsCas12a E174R = dAsCas12a E174R (Acidaminococcus sp., UniProt U2UMQ6 1-1307, E174R;D908A;E993A;D1235A); assay: as above; conditions: protein: recombinant;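 note: relative affinity from the bound to unbound sequence frequency ratio in Spec-seq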
dAsCas12a S542R = dAsCas12a S542R (Acidaminococcus sp., UniProt U2UMQ6 1-1307, S542R;D908A;E993A;D1235A); assay: as above; conditions: protein: recombinant;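 note: relative affinity from the bound to unbound sequence frequency ratio in Spec-seq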
dAsCas12a K548R = dAsCas12a K548R (Acidaminococcus sp., UniProt U2UMQ6 1-1307, K548R;D908A;E993A;D1235A); assay: as above; conditions: protein: recombinant
d-enCas12a = d-enCas12a (Acidaminococcus sp., UniProt U2UMQ6 1-1307, E174R;S542R;K548R;D908A;E993A;D1235A); assay: as above; conditions: protein: recombinant
d-enCas12a-Ultra = d-enCas12a-Ultra (Acidaminococcus sp., UniProt U2UMQ6 1-1307, E174R;S542R;K548R;M537R;F870L;D908A;E993A;D1235A); assay: as above; conditions: protein: recombinant;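 note: relative affinity from the bound to unbound sequence frequency ratio in Spec-seq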

| Binder | binding signal (dAsCas12a WT) | binding signal (dAsCas12a Ultra) | binding signal (dAsCas12a E174R) | binding signal (dAsCas12a S542R) | binding signal (dAsCas12a K548R) | binding signal (d-enCas12a) | binding signal (d-enCas12a-Ultra) |
| --- | --- | --- | --- | --- | --- | --- | --- |
| B1 | -6.66 lnKA | -4.22 lnKA | -2.38 lnKA | -4.07 lnKA | -5.75 lnKA | -0.581 lnKA | -0.177 lnKA |
| B2 | -6.18 lnKA | -3.71 lnKA | -2.54 lnKA | -4.59 lnKA | -8.57 lnKA | -3.31 lnKA | -0.837 lnKA |
| B3 | -8.41 lnKA | -7.18 lnKA | -6.98 lnKA | -7.04 lnKA | -8.38 lnKA | -2.65 lnKA | -0.552 lnKA |
| B4 | -6.86 lnKA | -4.67 lnKA | -3 lnKA | -4.46 lnKA | -6 lnKA | -0.547 lnKA | -0.184 lnKA |
| B5 | -9 lnKA | -8.06 lnKA | -6.65 lnKA | -7.42 lnKA | -7.66 lnKA | -1.93 lnKA | -0.687 lnKA |
| B6 | -8.63 lnKA | -7.25 lnKA | -6.84 lnKA | -7.35 lnKA | -8.41 lnKA | -2.97 lnKA | -0.647 lnKA |
| B7 | -8 lnKA | -7.14 lnKA | -4.71 lnKA | -6.54 lnKA | -6.91 lnKA | -0.769 lnKA | -0.324 lnKA |
| B8 | -7.38 lnKA | -5.08 lnKA | -4.65 lnKA | -5.07 lnKA | -6.66 lnKA | -1.7 lnKA | -0.41 lnKA |
| B9 | -8.56 lnKA | -7.72 lnKA | -6.33 lnKA | -7.21 lnKA | -6.57 lnKA | -0.993 lnKA | -0.399 lnKA |
| B10 | -7.08 lnKA | -4.74 lnKA | -4.51 lnKA | -4.83 lnKA | -5.84 lnKA | -0.632 lnKA | -0.198 lnKA |
| B11 | -6.68 lnKA | -4.32 lnKA | -3.79 lnKA | -4.75 lnKA | -5.73 lnKA | -0.728 lnKA | -0.217 lnKA |
| B12 | -8.69 lnKA | -6.14 lnKA | -6.06 lnKA | -1.93 lnKA | – | -0.958 lnKA | -0.245 lnKA |
| B13 | -7.73 lnKA | -5.6 lnKA | -5.33 lnKA | -5.32 lnKA | -6.8 lnKA | -1.41 lnKA | -0.361 lnKA |
